The text below walks through data of PubChem BioAssay (Tox21).

SMILES strings stand for the structures. “And” between values parts separate entries of the source, which are not always exact repeats. Identical values can stand only once. Records with an inconclusive call do not appear. More than one record can exist for a structure, and the calls need not agree. The source made the active and inactive calls. Unless noted, calls follow the shape of the dose curve; as a rule, active = well fitted curve in the direction sought with a large enough effect in the repeat runs; inconclusive = weak or mixed curves; inactive = no such curve, though single readings can be large; an effect the other way counts as inactive or inconclusive.

Test [1] can be described thus: qHTS assay to identify small molecule antagonists of the glucocorticoid receptor (GR) signaling pathway - cell viability counter screen (AID 720693). Also: nearly all actives have a fitted effect of over 55% in size. Particulars: GR-bla HeLa viability, CellTiter-Glo luminescence, 18 h, with 5 nM dexamethasone present; series mostly up to 58.5 µM.
Test [2] in a line: qHTS assay for identifying genotoxic compounds that show differential cytotoxicity against isogenic chicken DT40 cell lines with known DNA damage response pathways - wild type cell line (AID 743012). Also: nearly all actives have a fitted effect of over 60% in size. Also: potency is read from the fitted curve at half-maximal effect. Particulars: DT40 wild type chicken cells viability, CellTiter-Glo, 40 h; series mostly up to 68.4 µM. In outline: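 Cells (DT40 wild type, 300/well) are treated with DMSO-dissolved compounds after a ~0.5 h pre-incubation and kept 40 h at 37 C/5% CO2. Viability is then measured by CellTiter-Glo luminescence following 30 min at room temperature.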
A general note: Quantitative high-throughput screening tests each substance at several concentrations.

Test [3] can be described thus: qHTS assay for identifying genotoxic compounds that show differential cytotoxicity against isogenic chicken DT40 cell lines with known DNA damage response pathways - Rev3 mutant cell line (AID 743014). Also: nearly all actives have a fitted effect of over 55% in size. Also: potency is read from the fitted curve at half-maximal effect. Particulars: chicken DT40 Rev3-/- viability, CellTiter-Glo, 40 h; series mostly up to 68.4 µM.
Test [4] is described as follows: qHTS assay for identifying genotoxic compounds that show differential cytotoxicity against isogenic chicken DT40 cell lines with known DNA damage response pathways - Rad54/Ku70 mutant cell line (AID 743015). Also: nearly all actives have a fitted effect of over 60% in size. Also: potency is read from the fitted curve at half-maximal effect. Particulars: DT40 Rad54/Ku70 mutant viability, CellTiter-Glo, 40 h; series mostly up to 66.8 µM.
Test [5] can be described thus: qHTS assay to identify small molecule antagonists of the androgen receptor (AR) signaling pathway - cell viability counter screen (AID 743033; also: nearly all actives have a fitted effect of over 45% in size; also: potency is read from the fitted curve at half-maximal effect). To be noted: AR-bla HEK293 viability, CellTiter-Glo luminescence, 16 h; series mostly up to 58.5 µM.
A short description of test [6]: qHTS assay to identify small molecule antagonists of the androgen receptor (AR) signaling pathway using the MDA cell line - cell viability counter screen (AID 743041; also: nearly all actives have a fitted effect of over 45% in size). To be noted: MDA-kb2 viability, CellTiter-Fluor, 16 h, cells co-treated with R1881 androgen agonist; series mostly up to 70.3 µM. A digest of the protocol: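 Cells were plated at 3,000 per well and left 5 h. Compounds in DMSO were then pinned in, followed by R1881. After 16 h at 37C, CellTiter-Fluor fluorescence gave viability.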

Test [7] deals with Androgen receptor (Homo sapiens) (UniProt P10275). Nature of the test: qHTS assay to identify small molecule antagonists of the androgen receptor (AR) signaling pathway (AID 743035; active = well fitted inhibition curve with a large enough effect in the signal ratio in the repeat runs, not every such curve was filed as active; the % refers to the signal ratio). To be noted: HEK293 AR-UAS-bla, R1881-stimulated, beta-lactamase FRET, 16 h; series mostly up to 58.5 µM. A digest of the protocol: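 Antagonism is scored as loss of R1881-driven beta-lactamase reporter expression in HEK293 cells carrying the reporter under a UAS element, after 16 h co-treatment at 37C and a 2 h room-temperature FRET substrate read.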
Sequence of Androgen receptor (Homo sapiens) (P10275 whole entry, looked up): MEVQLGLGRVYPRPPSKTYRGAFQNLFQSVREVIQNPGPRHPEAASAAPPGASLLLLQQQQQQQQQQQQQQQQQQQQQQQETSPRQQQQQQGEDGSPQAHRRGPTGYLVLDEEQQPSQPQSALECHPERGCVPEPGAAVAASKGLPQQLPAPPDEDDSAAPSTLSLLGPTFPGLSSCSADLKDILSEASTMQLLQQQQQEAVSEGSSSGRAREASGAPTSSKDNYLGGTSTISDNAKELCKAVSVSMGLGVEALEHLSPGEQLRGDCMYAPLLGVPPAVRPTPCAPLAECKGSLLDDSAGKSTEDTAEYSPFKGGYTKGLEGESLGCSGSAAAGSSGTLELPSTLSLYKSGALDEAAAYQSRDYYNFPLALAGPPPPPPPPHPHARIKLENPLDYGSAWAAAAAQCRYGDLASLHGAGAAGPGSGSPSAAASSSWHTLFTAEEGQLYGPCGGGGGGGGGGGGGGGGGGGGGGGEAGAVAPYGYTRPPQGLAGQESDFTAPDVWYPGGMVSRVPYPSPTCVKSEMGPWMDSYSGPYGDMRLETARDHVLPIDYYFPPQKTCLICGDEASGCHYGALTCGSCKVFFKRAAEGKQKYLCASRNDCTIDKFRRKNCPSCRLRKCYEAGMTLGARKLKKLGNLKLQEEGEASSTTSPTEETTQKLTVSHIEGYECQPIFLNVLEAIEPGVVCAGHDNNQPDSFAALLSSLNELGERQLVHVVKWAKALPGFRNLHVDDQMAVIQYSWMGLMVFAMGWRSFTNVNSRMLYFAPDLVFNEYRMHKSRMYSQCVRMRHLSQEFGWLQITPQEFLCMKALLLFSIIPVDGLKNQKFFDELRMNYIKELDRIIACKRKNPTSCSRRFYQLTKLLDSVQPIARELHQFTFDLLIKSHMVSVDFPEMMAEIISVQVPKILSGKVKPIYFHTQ

Test [8] shares this target. Nature of the test: qHTS assay to identify small molecule agonists of the androgen receptor (AR) signaling pathway (AID 743036; active = well fitted activation curve with a large enough effect in the signal ratio in the repeat runs, with a control signal flat, not every such curve was filed as active; the % refers to the signal ratio). To be noted: HEK293 AR-UAS-bla GripTite, beta-lactamase FRET ratio, 16 h; series mostly up to 62.4 µM. A digest of the protocol:
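Screening used 2,000 AR-bla HEK293 cells per well, treated 16 h at 37C with test compounds in DMSO alongside positive and DMSO-only controls; beta-lactamase activity was then read by LiveBLAzer B/G FRET fluorescence after 2 h at room temperature.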

Test [9] has the same target. Nature of the test: qHTS assay to identify small molecule agonists of the androgen receptor (AR) signaling pathway using the MDA cell line (AID 743040; also: nearly all actives have a fitted effect of over 20% in size). To be noted: MDA-kb2 AR-luc cells, MMTV luciferase, 16 h; series mostly up to 70.3 µM. In outline:
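Cells plated, 5 h at 37C/0% CO2; compound or DMSO pinned; 16 h at 37C; ONE-Glo added; luminescence measured after 30 min at room temperature. Reporter line: MDA-kb2 with MMTV-luciferase responsive to AR and GR.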

Test [10] has the same target. Description: qHTS assay to identify small molecule antagonists of the androgen receptor (AR) signaling pathway using the MDA cell line (AID 743042; also: nearly all actives have a fitted effect of over 55% in size). Particulars: MDA-kb2 AR-luc, MMTV luciferase, R1881 antagonist, 16 h; series mostly up to 70.3 µM. In outline:
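Antagonist mode: compounds plus R1881 agonist added to MDA-kb2 AR-luc cells, incubated 16 h at 37C. Luciferase reporter luminescence quantified, with multiplexed CellTiter-Fluor readout for cell viability.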
% is scaled to controls: 0 for no effect and ±100 for the full control effect.

On to `CC(O)COCC(C)O` (stereo not drawn), for which the compound was classed as inactive in test [1]. The Potency entry in [2], in test [3], in test [4], in [5] and in test [6] was “inactive” in each case.
In the case of `Cc1ccc(N(C)C)cc1`, the Potency result in [2], in [3], in test [4], in [5], in test [8] and in test [9] was “inactive” each time. Besides, the Potency result in [6] was “inactive”. Besides, the compound was called inactive in test [7] and in test [10].
With `Cc1cnc(C(=O)NCCc2ccc(S(=O)(=O)NC(=O)NC3CCCCC3)cc2)cn1`, in test [1], the compound was called inactive. Besides, the Potency entry in test [5] and in [6] was “inactive” in each case.
As for `CCc1ccc(CCOc2ccc(CC3SC(=O)NC3=O)cc2)nc1` (stereo not drawn), the outcome in [1] was inactive. The Potency entry in [2] is “inactive and 68.6 µM (active)”; in [3] it was “inactive and 68.6 µM (active)”; in test [4], 11.9 µM (active) and 61.1 µM (active). Further, the Potency result in [5] and in test [6] was “inactive” throughout.
As for `FC(F)(F)c1ccc(Cl)c(Cl)c1`, the Potency result in test [2], in [3], in test [4], in test [5], in test [8] and in [9] was “inactive” throughout. For the same compound, the Potency result in test [6] was “inactive”. Also, the call in [7] and in [10] was inactive.
Consider `O=S(=O)(O)c1ccc2ccccc2c1`, for which the result in [1] was inactive. Moreover, the Potency result was “inactive and 54.6 µM (active)” in test [2]; “inactive and 43.4 µM (active)” in [3]; “inactive and 54.6 µM (active)” in test [4]. Besides, the Potency result in test [5] and in [6] was “inactive” in each case.
Turning to `CCC(O)OCCCOC` (stereo not drawn), in [1], the result was inactive. For the same compound, the Potency result in test [2], in [3], in [4], in test [5] and in test [6] was “inactive” throughout.
With `CC(=O)OCC(=O)[C@@]12N=C(C)O[C@@H]1C[C@H]1[C@@H]3CCC4=CC(=O)C=C[C@]4(C)[C@H]3[C@@H](O)C[C@@]12C`, in [1], the outcome was inactive. Besides, the Potency result in [2], in test [3], in [4], in test [5] and in test [6] was “inactive” throughout.
As to `CCCCCC(N)=O`, the result in test [1] was inactive. The Potency entry in test [2], in test [3], in test [4], in test [5] and in [6] was “inactive” throughout.
Take `CCCSc1ccc2nc(NC(=O)OC)[nH]c2c1`: in test [1], the compound was classed as inactive. The Potency was 227 nM (active) and 1.09 µM (active) in test [2]; 359 nM (active) and 969 nM (active) in [3]; 452 nM (active) and 1.09 µM (active) in test [4]. Moreover, the Potency result in test [5] and in test [6] was “inactive” each time.
For `CN(C)CCCN`, the result in test [1] was inactive. The Potency result in test [2], in test [3], in test [4], in [5] and in test [6] was “inactive” in each case.
With `CCCCCCCCCCCCS`, the compound was called inactive in test [1]. The Potency result in test [2], in test [3], in test [4], in test [5] and in test [6] was “inactive” throughout.
Regarding `OCc1cccnc1`, the call in [1] was inactive. For the same compound, the Potency result in test [2], in [3], in test [4], in [5] and in [6] was “inactive” in each case.
Take `CC1=CCC2CC1C2(C)C` (stereo not drawn): in test [1], the compound was classed as inactive. Besides, the Potency entry in test [2], in test [3], in test [4], in [5] and in test [6] was “inactive” throughout.
`O=C(O)CCCCCCCCCCC(=O)O`: in [1], the result was inactive. The Potency entry in test [2], in test [3], in [4], in test [5] and in test [6] was “inactive” throughout.
With `CC[C@H](C)C(=O)O[C@H]1C[C@@H](C)C=C2C=C[C@H](C)[C@H](CC[C@@H]3C[C@@H](O)CC(=O)O3)[C@H]21`, the result in test [1] was inactive. Also, the Potency in test [2] is 53.1 nM (active) and 5.52 µM (active) and 682 nM (active); in [3], 8.4 nM (active) and 391 nM (active) and 3.8 nM (active); in test [4] it was 53.1 nM (active) and 2.77 µM (active) and 136 nM (active); in test [5], 31.3 µM (active) and inactive. Besides, the Potency entry in [6] was “inactive”.
For the compound `Cc1cc(C)c(C)cc1C`, the result in [1] was inactive. In addition, the Potency entry in test [2], in test [3], in [4], in test [5] and in test [6] was “inactive” throughout.
As for `COc1ccc2cc([C@H](C)C(=O)O)ccc2c1`, the compound was classed as inactive in [1]. The Potency result in [5] and in [6] was “inactive” each time.
With `Cc1cccnc1`, the call in test [1] was inactive. Besides, the Potency entry in test [2], in test [3], in test [4], in [5] and in [6] was “inactive” each time.
For `NNc1nncc2ccccc12`, the result in test [1] was inactive. In addition, the Potency in [5] is 21.9 µM (active).
For the compound `CCCC(C)=O`, the call in test [1] was inactive. The Potency entry in test [2], in test [3], in test [4], in test [5] and in test [6] was “inactive” throughout.
For `COc1ccc(Cl)cc1C(=O)NCCc1ccc(S(=O)(=O)NC(=O)NC2CCCCC2)cc1`, the call in [1] was inactive. Besides, the Potency result in test [3], in test [5] and in test [6] was “inactive” throughout.
With `CCN(CC)c1ccc(C(=O)c2ccccc2C(=O)O)c(O)c1`, in test [1], the compound was classed as inactive. For the same compound, the Potency result in test [3], in test [4], in [5] and in test [6] was “inactive” each time.
Consider `O=C(O)c1cc(O)c(O)c(O)c1`, for which the compound was classed as inactive in test [1]. Besides, the Potency is 26.6 µM (active) and 30.9 µM (active) in test [2]; 26.6 µM (active) and 24.6 µM (active) in test [3]; 27.6 µM (active) in [4]. Besides, the Potency entry in test [5] and in [6] was “inactive” in each case.
Take `C=CCNC(N)=S`: the call in test [1] was inactive. In addition, the Potency result in test [2], in test [3], in [4], in test [5] and in test [6] was “inactive” throughout.
Turning to `Oc1cccc2ccccc12`, the Potency entry in test [2], in test [3], in test [4], in test [5] and in test [6] was “inactive” throughout.
For `CC(=O)Nc1ccccc1`, the Potency entry in test [2], in test [3], in test [4], in test [5] and in test [6] was “inactive” throughout.
Take `CCN(CC)CCCC(C)Nc1ccnc2cc(Cl)ccc12` (stereo not drawn): the Potency was 21.1 µM (active) in test [2]; 13.3 µM (active) and 2.66 µM (active) in [3]; 18.8 µM (active) in test [4]. For the same compound, in test [5], the Potency result was “inactive”. Moreover, the viability change, negative = cytotoxic in test [6] is -15.9% [at 8.47 µM] (inactive).
Regarding `CC1=CC(=O)NS(=O)(=O)O1`, the Potency result in test [2], in test [3], in [4], in [5] and in test [6] was “inactive” in each case.
For the compound `C#CCN(C)Cc1ccccc1`, the Potency result in test [2], in test [3], in [4], in [5] and in test [6] was “inactive” throughout.
